Assay outcomes deposited in PubChem by National Center for Advancing Translational Sciences (NCATS).
TDP1 inh – blocks human tyrosyl-DNA phosphodiesterase 1; Q9NUW8; recombinant TDP1, AlphaScreen DNA substrate cleavage; Potency, µM (series often up to 130 µM), without a hit: top-dose activity change, negative = inhibition, most hits filed as inhibitors; actives 0.28% (n = 350,000); AID 485290; further: potency means the concentration at half of the fitted maximal effect; nearly all actives have a fitted effect of over 40% in size
Target sequence (Q9NUW8 whole entry, looked up): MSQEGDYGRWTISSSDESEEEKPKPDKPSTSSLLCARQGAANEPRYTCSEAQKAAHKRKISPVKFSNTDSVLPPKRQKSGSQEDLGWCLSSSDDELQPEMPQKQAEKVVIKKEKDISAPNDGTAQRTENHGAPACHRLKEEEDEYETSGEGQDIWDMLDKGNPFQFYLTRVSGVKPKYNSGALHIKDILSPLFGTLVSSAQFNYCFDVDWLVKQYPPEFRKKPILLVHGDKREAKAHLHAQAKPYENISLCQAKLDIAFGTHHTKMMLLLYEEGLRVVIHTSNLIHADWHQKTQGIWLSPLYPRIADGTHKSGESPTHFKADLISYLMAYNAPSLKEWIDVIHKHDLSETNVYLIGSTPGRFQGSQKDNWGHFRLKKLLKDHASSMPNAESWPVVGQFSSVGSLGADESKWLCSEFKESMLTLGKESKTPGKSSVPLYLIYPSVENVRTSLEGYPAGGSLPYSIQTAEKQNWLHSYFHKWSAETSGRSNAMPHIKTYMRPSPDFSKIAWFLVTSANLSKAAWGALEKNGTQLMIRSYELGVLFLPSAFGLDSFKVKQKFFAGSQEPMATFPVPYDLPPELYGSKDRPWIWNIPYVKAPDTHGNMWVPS
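Steps: enzyme plus compound, 15 min RT; add biotin/phosphotyrosine-FITC oligonucleotide (15 nM final), react 5 min; add donor/acceptor beads (10 ug/ml final), 10 min; read AlphaScreen. Tdp1 at 1 nM final.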
IL-1B inflam inh – inflammasome signaling inhibition, IL-1 beta readout; THP-1 LPS/ATP IL-1B secretion, AlphaLISA, 16 h; stronger effect = lower value; AID 743279; actives 4.7% (n = 360,000); activity change, % at 57.5 µM; in the data active means activity change below about -50%; inconclusive means mostly about -30% to -49%
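Secreted IL-1B measured by AlphaLISA bead assay after 16 h compound exposure of THP-1 cells; compounds (final up to 57.5 uM) added 1 h before LPS (250 ng/mL) and ATP (1.25 mM) stimulation; lower signal means less secretion.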
ELG1 repair inh – inhibitors of ELG1-dependent DNA repair in HEK293T cells; HEK293T ELG1-luciferase reporter, luminescence, 16 h; DNA damage induced by 5-fluorouridine; actives 2.3% (n = 330,000); Potency, µM (titrated, usually from 46.1 µM), for the others: at the top dose activity change, negative = inhibition, usual class: inhibitors; AID 504467; further: potency means the concentration at half of the fitted maximal effect; nearly all actives have a fitted effect of over 55% in size
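Quantitative HTS, concentration-response format. 2,000 cells/well co-treated with 5-fluorouridine and compound, 16 hr in 5% CO2 at 37 °C; ONE-Glo luminescence read after 30 min.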
Giardia killer – kills Giardia lamblia; Giardia lamblia trophozoite viability; activity change, % at 7.66 µM, hits read low; actives 0.15% (n = 340,000); AID 540267; in the data active means activity change below about -80%; inconclusive means between about -30% and that limit;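 further: parasites exposed to compound for two days anaerobically before the ATP read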
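Media and compound were dispensed first, then trophozoites at 100 cells/well; plates sat 48 hrs at 37 deg C without oxygen before ATP luminescence reagent was added and read after 15-30 min at room temperature.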
TDP1 cell noCPT – qHTS for Inhibitors of human tyrosyl-DNA phosphodiesterase 1 (TDP1): qHTS in cells in absence of CPT | DT40 Tdp1-/- hTDP1 cells, no CPT, ATP luminescence, 48 h | Potency, µM (doses to about 46.2 µM), inactives show top-dose activity change, negative = growth inhibition, hits mostly inhibitors | actives 15% (n = 420,000); further: potency means the concentration at half of the fitted maximal effect; nearly all actives have a fitted effect of over 55% in size
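Growth kinetics read by CellTiter-Glo luminescence after ≥48 hr at 37 °C. Cells: DT40 Tdp1-/- stably carrying human TDP1, 400 per well, compound exposure in the absence of CPT (DMSO vehicle).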
DT40 TDP1 CPT – DT40-hTDP1 cell growth loss with CPT; Potency, µM (highest dose often 46.2 µM), for the others: at the highest dose activity change, negative = growth inhibition, most hits filed as inhibitors; chicken DT40 Tdp1-/-;hTDP1 cells + 20 nM CPT, ATP luminescence, 48 h; AID 686979; actives 12% (n = 420,000); further: potency means the concentration at half of the fitted maximal effect; nearly all actives have a fitted effect of over 55% in size
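Cell growth measured by CellTiter-Glo luminescence after a minimum 48 h, 37 C compound exposure with 20 nM CPT in Tdp1-knockout DT40 cells stably expressing hTDP1, seeded 400/well; qHTS titration format.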
* = called active by the depositor; u = inconclusive; x = no result shown; [ ] = remark or other dose. Only some compounds are listed: those with a hit (about 19% of all), similar ones and a draw of the others. Unless noted, the call rests on the fitted dose curve; in most records, active means well fitted curve in the direction sought with a large enough effect; inconclusive means small, poorly fitted or top-dose-only effect, or another doubt; inactive means no such curve, though single readings can be large; an effect the other way counts as inactive or inconclusive. On the % scale 0 is the no-effect control and ±100 the full control effect.

SMILES	TDP1 inh	IL-1B inflam inh	ELG1 repair inh	Giardia killer	TDP1 cell noCPT	DT40 TDP1 CPT
Cc1cccc(-n2c3nc(=O)n(C)c(=O)c-3cc3c(Cl)cccc32)c1C	-7%	x	x	x	-2%	6%
Clc1ncnc2scc(C3COc4ccccc4O3)c12 (stereo not given)	2%[56.1 µM]	-55*	u	12	16µM*	u
O=C(CNC(=O)c1ccco1)OCC(=O)c1ccc([N+](=O)[O-])cc1	x	-76*	-1%	-5	u	u
Cc1ccc(N(Cc2ccccc2)C(=O)c2ccc(Cl)c(S(=O)(=O)N3CCOCC3)c2)cc1	0%[0.505 µM]	-10	u	-2	u	u
O=C(c1csnn1)N1CCC2(CCCN(c3ccccn3)C2)CC1	x	x	x	x	-22%	-2%
CCCCn1c(-c2cccc3ccccc23)nc2cc3[nH]c(=O)c(C(C)C)nc3cc21	x	-13	-9%	-12	16µM*	u
Cc1ccc(C(=O)c2oc3ccccc3c2NC(=O)c2cc(=O)c3cc(C)ccc3o2)cc1	7%	x	x	x	-10%	-10%
COc1ccc(S(=O)(=O)N2CCOCC2)cc1NC(=O)CCNC(=O)c1ccc([N+](=O)[O-])cc1	1%	-20	u	-11	7.3µM*	u
CCN(CC)CCCNC(=O)c1ccc2c(c1)NC(=O)C(CS(=O)(=O)Cc1cccc(Br)c1)N2 (stereo not given)	10%	x	x	x	-15%	-27%
CC(=O)c1c(C)[nH]c(C(=O)OCC(=O)N2CCN(c3ccccc3)CC2)c1C	x	21	x	x	3%	-20%
Cc1cc(N)c2ccccc2n1	-2%	-16	1%	-16	-11%	18%
COc1cc(N(C)C)ccc1/C=C/c1ccnc2ccccc12	x	x	x	x	25µM*	10µM*
Cc1c(C)n(C)c2ccc(C(=O)NCCc3ccc(Cl)cc3)cc12	11%	x	x	x	u	18µM*
COc1cccc(-c2nc(CN3CCN(C(=O)c4ccco4)CC3)c(C)o2)c1OC	x	19	x	x	u	u
CCOC(=O)c1oc2nc(CC(C)C)c3c(c2c1N)CCC3	-1%	u	1%	24	15µM*	u
Cc1ccc(S(=O)(=O)Nc2ccc3c(c2)c2c(n3S(=O)(=O)c3ccc(C)cc3)CCCC2=O)cc1	5%	25	u	2	8.2µM*	5.8µM*
Brc1ccccc1-c1csnn1	3%	8	0%	-5	-6%	8%
O=C(O)CCC(=O)NC(c1ccccc1)c1ccccc1	5%	18	1%	21	-15%	-21%
Cc1ccc(N2C(=O)CC(N3CCN/C3=C3\CC/C(=C\c4ccccc4)C3=O)C2=O)cc1 (stereo not given)	8%	4	14%	-5	0%	-8%
CN1C(=O)C(O)(CC(=O)c2ccccn2)c2cc(Br)ccc21 (stereo not given)	0%	86	1%	8	5.2µM*	5.8µM*
CN(C)c1cc2c(cc1NS(=O)(=O)c1ccccc1)n(C)c(=O)n2C	1%[0.0935 µM]	4	u	-15	u	u
O=C(Cn1c(=O)oc2cc(S(=O)(=O)N3CCCC3)ccc21)NCc1ccc(Cl)cc1	5%	x	x	x	21µM*	16µM*
Cc1c(C(=O)N(C)c2ccccc2)oc2c1C(O)CC(C)(C)C2 (stereo not given)	5%	-7	2%	-10	u	u
Nc1ncccc1C(=O)OCC(=O)N1CCN(S(=O)(=O)c2ccc(Cl)cc2)CC1	-1%	-12	9.2µM*	9	u	u
CCOc1ccc(N2CC(C(=O)Nc3cccnc3)CC2=O)cc1 (stereo not given)	3%	-7	-7%	-4	1%	15%
SMILES	TDP1 inh	IL-1B inflam inh	ELG1 repair inh	Giardia killer	TDP1 cell noCPT	DT40 TDP1 CPT
Cc1cc(-c2nc(-c3ccncc3)no2)ccc1[N+](=O)[O-]	x	-8	u	-4	u	15µM*
COc1ccc(NC(=O)N(C)C[C@H]2Oc3ccc(NS(=O)(=O)c4cccs4)cc3C(=O)N([C@@H](C)CO)C[C@@H]2C)cc1	2%	-10	16%	2	-18%	u
Cc1cccc(-c2nc3c(c(SCC(=O)N4CCOCC4)n2)COC(C)(C)C3)c1	4%	-1	-3%	-2	4%	u
CN(CC(=O)Nc1ccc(F)cc1)S(=O)(=O)c1ccc2c(c1)c(=O)n(C)c(=O)n2C	3%	-1	-19%	0	-2%	-7%
O=C(NC(=S)Nc1ccc(N2CCCCC2)cc1)c1ccc2c(c1)OCCO2	7%	0	u	-22	16µM*	u
Cc1ccc(NC(=O)CN(C)C(=O)c2cccnc2Nc2cccc(C(F)(F)F)c2)cc1	1%	-79*	u	5	u	u
Cc1ccc(C)c(N2CCN(C(=O)C3CCN(c4nc(C)cc(C)n4)CC3)CC2)c1	7%	-8	u	1	12µM*	15µM*
Cc1ccc(C(C)C)c(OCc2nnc(SCC(=O)Nc3ncc(C)s3)n2C)c1	3%	13	u	-3	u	18µM*
O=C(NNC(=O)c1ccc2c(=O)n3c(nc2c1)CCC3)c1cccc(Cl)c1	x	2	-6%	22	-29%	u
O=C(CC(C(=O)O)c1c[nH]c2ccccc12)c1ccccc1 (stereo not given)	0%	12	7%	-15	-4%	-5%
COc1ccccc1N1CCN(c2nc3ccccc3nc2C(C#N)C(=O)OC(C)C)CC1 (stereo not given)	10%	-5	u	9	21µM*	u
Cc1ccccc1NC(=O)C(Cc1ccccc1)N1Cc2ccccc2C1=O (stereo not given)	-1%	x	x	x	-26%	-6%
COc1cc(OC)c(C(=O)NCc2nc(-c3ccccc3)no2)cc1OC	10%	x	x	x	u	u
Cc1ccc(-c2csc3ncnc(NCCC(=O)O)c23)cc1	x	78	u	6	-9%	23%
Cc1ccc(N2CC(C(=O)Nc3nnc(C)s3)CC2=O)cc1 (stereo not given)	3%	33	8%	10	-1%	-14%
CC(=O)NC1=NN(C(C)=O)C(c2ccc(C)cc2)S1 (stereo not given)	-8%	2	u	15	-16%	-20%
